From PubChem BioAssay AID1159580 (chemical genetic matrix, 2015)
Several values for one entry are separate records, joined by “and”; a condition that tells them apart may be missing. Identical values can stand only once. The whole screen tested about 5,500 compounds, of which about 2,000 (36%) were called active. About 18% were inconclusive and are not listed. Rule as the data show it: active = normalized growth mostly below about 0.91 (no sharp cut-off); inconclusive = no clear call, values can overlap the other calls; inactive = mostly above about 0.92. This is one part of the list.

Experiment: chemical genetic growth profiling, strain panel (AID 1159580);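 also: tested at 20 µM; growth read once vehicle control cultures reached saturation at 30 °C; 1 = growth at the plate median or of vehicle wells; lower values mean less growth of the strain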
Conditions: S. cerevisiae deletion strains, growth OD

Measured: normalized growth

C[C@]12C=CC(=O)C=C1CCC1C2C(=O)C[C@@]2(C)C1CC[C@]2(O)C(=O)CO (stereo not given in full)
inactive: locus YAL013W, strain DEP1, stronger effect = lower value 0.992 | locus YAL021C, strain ccr4, stronger effect = lower value 1.03 | locus YAL026C, strain drs2, stronger effect = lower value 1.02 | locus YAL030W, strain snc1, stronger effect = lower value 0.997 | locus YBL061C, strain skt5, stronger effect = lower value 0.992 | locus YBR009C, strain hhf1, stronger effect = lower value 1.01 | locus YBR021W, strain FUR4, stronger effect = lower value 0.985 | locus YBR023C, strain chs3, stronger effect = lower value 1.01 | locus YBR171W, strain sec66, stronger effect = lower value 0.979 | locus YBR229C, strain ROT2, stronger effect = lower value 0.954 | locus YBR231C, strain swc5, stronger effect = lower value 1.01 | locus YBR279W, strain paf1, stronger effect = lower value 1 | locus YCL011C, strain gbp2, stronger effect = lower value 1 | locus YCL016C, strain dcc1, stronger effect = lower value 1.01 | locus YCL029C, strain bik1, stronger effect = lower value 0.978 | locus YCL061C, strain MRC1, stronger effect = lower value 1 | locus YCL069W, strain vba3, stronger effect = lower value 0.996 | locus YCR088W, strain abp1, stronger effect = lower value 0.989 | locus YDL005C, strain med2, stronger effect = lower value 0.981 | locus YDL035C, strain GPR1, stronger effect = lower value 0.981 | locus YDL040C, strain nat1, stronger effect = lower value 0.995 | locus YDL074C, strain BRE1, stronger effect = lower value 0.965 | locus YDL101C, strain DUN1, stronger effect = lower value 0.985 | locus YDL134C, strain PPH21, stronger effect = lower value 0.992 | locus YDL185W, strain tfp1, stronger effect = lower value 0.983 | locus YDL192W, strain arf1, stronger effect = lower value 0.997 | locus YDR001C, strain nth1, stronger effect = lower value 1 | locus YDR069C, strain doa4, stronger effect = lower value 0.98 | locus YDR101C, strain arx1, stronger effect = lower value 0.991 | locus YDR137W, strain rgp1, stronger effect = lower value 1.01 | locus YDR150W, strain NUM1, stronger effect = lower value 0.987 | locus YDR159W, strain sac3, stronger effect = lower value 1.01 | locus YDR162C, strain NBP2, stronger effect = lower value 0.992 | locus YDR195W, strain ref2 0.916 | locus YDR297W, strain sur2, stronger effect = lower value 0.989 | locus YDR318W, strain mcm21, stronger effect = lower value 0.996 | locus YDR334W, strain swr1, stronger effect = lower value 0.999 | locus YDR335W, strain msn5, stronger effect = lower value 0.997 | locus YDR388W, stronger effect = lower value 0.986 | locus YDR392W, strain spt3, stronger effect = lower value 1.05 | locus YDR502C, strain sam2, stronger effect = lower value 0.989 | locus YEL003W, strain gim4, stronger effect = lower value 1 | locus YEL037C, strain rad23, stronger effect = lower value 0.996 | locus YEL061C, strain CIN8 (second series), stronger effect = lower value 0.997 | locus YEL061C, strain CIN8, stronger effect = lower value 0.985 | locus YER015W, strain faa2, stronger effect = lower value 0.996 | locus YER016W, strain bim1, stronger effect = lower value 1.01 | locus YER110C, stronger effect = lower value 0.966 | locus YER111C, strain swi4, stronger effect = lower value 0.981 | locus YER155C, strain BEM2 (second series), stronger effect = lower value 0.973 | locus YER155C, strain BEM2, stronger effect = lower value 1 | locus YER167W, strain BCK2, stronger effect = lower value 0.991 | locus YFR010W, strain ubp6, stronger effect = lower value 0.984 | locus YGL078C, strain dbp3, stronger effect = lower value 0.984 | locus YGL086W, strain mad1, stronger effect = lower value 0.995 | locus YGL167C, strain pmr1, stronger effect = lower value 0.991 | locus YGL173C, strain kem1, stronger effect = lower value 0.994 | locus YGL227W, strain vid30, stronger effect = lower value 0.999 | locus YGL240W, strain doc1, stronger effect = lower value 0.978 | locus YGL248W, strain PDE1, stronger effect = lower value 0.978 | locus YGL253W, strain hxk2, stronger effect = lower value 0.992 | locus YGR078C, strain PAC10, stronger effect = lower value 0.988 | locus YGR135W, strain pre9, stronger effect = lower value 0.997 | locus YGR252W, strain gcn5, stronger effect = lower value 0.95 | locus YHR013C, strain ard1, stronger effect = lower value 0.999 | locus YHR027C, strain rpn1, stronger effect = lower value 1 | locus YHR030C, strain SLT2, stronger effect = lower value 0.997 and 1.02 | locus YHR079C, strain IRE1 (second series), stronger effect = lower value 0.998 | locus YHR079C, strain IRE1, stronger effect = lower value 1.05 | locus YHR094C, strain hxt1, stronger effect = lower value 0.988 | locus YHR129C, strain ARP1, stronger effect = lower value 0.963 | locus YHR142W, strain chs7, stronger effect = lower value 0.972 | locus YHR200W, strain rpn10, stronger effect = lower value 0.986 | locus YIL066C, strain RNR3, stronger effect = lower value 0.98 | locus YIL073C, strain SPO22, stronger effect = lower value 1.01 | locus YIL125W, strain kgd1, stronger effect = lower value 0.993 | locus YIR030C, strain dcg1, stronger effect = lower value 0.987 | locus YJL092W, strain hpr5, stronger effect = lower value 1 | locus YJL095W, strain BCK1 (second series), stronger effect = lower value 1.01 | locus YJL095W, strain BCK1, stronger effect = lower value 0.982 and 1.03 | locus YJL115W, strain asf1, stronger effect = lower value 0.988 | locus YJL129C, strain trk1, stronger effect = lower value 0.978 | locus YJL134W, strain LCB3, stronger effect = lower value 0.995 | locus YJL154C, strain vps35, stronger effect = lower value 1 | locus YJL164C, strain tpk1, stronger effect = lower value 1.02 | locus YJL166W, strain qcr8, stronger effect = lower value 0.976 | locus YJL168C, strain set2, stronger effect = lower value 0.992 | locus YJL187C, strain SWE1 (second series), stronger effect = lower value 0.984 | locus YJR043C, strain POL32, stronger effect = lower value 1 | locus YJR066W, strain TOR1, stronger effect = lower value 0.976
